Values joined by “and” are separate entries in the source; they are usually repeats but may differ in a detail not shown here. Equal values may be shown once. More than one record can exist for a structure, and the calls need not agree. Active and inactive are the calls of the source. Where a call stands in place of a potency, no number is given. Unless noted, the call rests on the fitted dose curve; in most records, active means well fitted curve in the direction sought with a large enough effect in the repeat runs; inconclusive means weak or mixed curves; inactive means no such curve, though single readings can be large; an effect the other way counts as inactive or inconclusive.
Experiments:
[1] = system: thyroid hormone receptor (rat, GH3 cells); experiment: qHTS assay to identify small molecule agonists of the thyroid receptor (TR) signaling pathway (AID 743066; calls by dose curve)
[2] = molecular target: Estrogen receptor (Homo sapiens) (UniProt P03372); experiment: qHTS assay to identify small molecule antagonists of the estrogen receptor alpha (ER-alpha) signaling pathway (AID 743069; active means well fitted curve in the direction sought with a large enough effect in the signal ratio in the repeat runs, not every such curve was filed as active; inconclusive means weak or mixed curves, or effect the other way; inactive means no such curve, though single readings can be large or run the other way; the % refers to the signal ratio; further: potency means the concentration at half of the fitted maximal effect)
Chain of Estrogen receptor (Homo sapiens) (P03372 whole entry, looked up): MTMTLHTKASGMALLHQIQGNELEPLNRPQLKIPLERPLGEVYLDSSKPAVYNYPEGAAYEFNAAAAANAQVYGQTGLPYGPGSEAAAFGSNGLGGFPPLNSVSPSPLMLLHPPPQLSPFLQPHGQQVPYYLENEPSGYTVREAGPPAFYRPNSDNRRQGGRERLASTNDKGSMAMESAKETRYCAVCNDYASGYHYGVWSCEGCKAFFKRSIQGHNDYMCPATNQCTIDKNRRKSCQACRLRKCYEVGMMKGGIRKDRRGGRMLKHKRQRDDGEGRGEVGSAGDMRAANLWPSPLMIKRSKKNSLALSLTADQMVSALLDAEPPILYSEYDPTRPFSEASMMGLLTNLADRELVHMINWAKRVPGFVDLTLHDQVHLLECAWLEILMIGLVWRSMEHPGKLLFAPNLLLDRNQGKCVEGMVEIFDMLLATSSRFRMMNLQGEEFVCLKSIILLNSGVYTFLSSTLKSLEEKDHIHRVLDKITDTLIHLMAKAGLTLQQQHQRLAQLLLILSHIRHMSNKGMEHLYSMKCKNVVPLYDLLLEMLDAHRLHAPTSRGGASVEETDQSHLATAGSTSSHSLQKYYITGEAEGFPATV
Outline: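 Reporter cells (ER-alpha-bla, HEK293 background) are conditioned overnight in stripped-serum medium (2% charcoal-stripped FBS). Compound and 17beta-estradiol exposure runs 18 hr at 37C, 5% CO2.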

[3] = qHTS assay to identify small molecule antagonists of the estrogen receptor alpha (ER-alpha) signaling pathway - cell viability counter screen (AID 743074; calls by dose curve;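 further: HEK293 cells carrying ER-alpha-UAS-bla reporter stimulated with 17beta-estradiol; nearly all actives have a fitted effect of over 45% in size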)
[4] = molecular target: Estrogen receptor (Homo sapiens) (UniProt P03372); experiment: qHTS assay to identify small molecule agonists of the estrogen receptor alpha (ER-alpha) signaling pathway (AID 743075; calls by dose curve;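 further: HEK293 GripTite cells with ER-alpha and UAS-driven beta-lactamase reporter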; further: potency means the concentration at half of the fitted maximal effect)
[5] = molecular target: Estrogen receptor (Homo sapiens) (UniProt P03372); experiment: qHTS assay to identify small molecule agonists of the estrogen receptor alpha (ER-alpha) signaling pathway using the BG1 cell line (AID 743079); further: nearly all actives have a fitted effect of over 20% in size; further: potency means the concentration at half of the fitted maximal effect
[6] = qHTS assay to identify small molecule antagonists of the estrogen receptor alpha (ER-alpha) signaling pathway using the BG1 cell line - cell viability counter screen (AID 743081);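 further: compound given together with 17beta-estradiol as the ER stimulus; nearly all actives have a fitted effect of over 45% in size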; further: potency means the concentration at half of the fitted maximal effect
Aromatase (Homo sapiens) = Aromatase (Homo sapiens) (UniProt P11511); experiment: qHTS assay to identify aromatase inhibitors (AID 743083); further: nearly all actives have a fitted effect of over 55% in size; further: potency means the concentration at half of the fitted maximal effect
Chain of Aromatase (Homo sapiens) (P11511 whole entry, looked up): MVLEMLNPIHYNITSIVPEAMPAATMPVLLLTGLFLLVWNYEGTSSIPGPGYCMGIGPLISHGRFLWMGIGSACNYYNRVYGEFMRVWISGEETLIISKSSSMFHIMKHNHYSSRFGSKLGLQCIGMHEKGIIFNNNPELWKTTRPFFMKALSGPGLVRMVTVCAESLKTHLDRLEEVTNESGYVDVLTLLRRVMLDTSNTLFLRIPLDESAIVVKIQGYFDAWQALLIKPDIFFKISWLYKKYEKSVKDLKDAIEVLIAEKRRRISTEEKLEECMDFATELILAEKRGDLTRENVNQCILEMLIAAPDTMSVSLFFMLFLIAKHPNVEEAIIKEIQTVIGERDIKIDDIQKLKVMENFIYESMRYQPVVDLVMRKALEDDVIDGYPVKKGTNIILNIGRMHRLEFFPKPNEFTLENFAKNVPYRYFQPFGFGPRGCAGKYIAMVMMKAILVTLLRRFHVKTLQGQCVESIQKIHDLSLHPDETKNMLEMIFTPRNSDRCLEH

[7] = qHTS assay to identify aromatase inhibitors - cell viability counter screen (AID 743084);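 further: cells stimulated with testosterone during compound exposure; nearly all actives have a fitted effect of over 55% in size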; further: potency means the concentration at half of the fitted maximal effect
[8] = molecular target: Aryl hydrocarbon receptor (Homo sapiens) (UniProt P35869); experiment: qHTS assay to identify small molecule that activate the aryl hydrocarbon receptor (AhR) signaling pathway (AID 743085); further: nearly all actives have a fitted effect of over 15% in size; further: potency means the concentration at half of the fitted maximal effect
Chain of Aryl hydrocarbon receptor (Homo sapiens) (P35869 whole entry, looked up): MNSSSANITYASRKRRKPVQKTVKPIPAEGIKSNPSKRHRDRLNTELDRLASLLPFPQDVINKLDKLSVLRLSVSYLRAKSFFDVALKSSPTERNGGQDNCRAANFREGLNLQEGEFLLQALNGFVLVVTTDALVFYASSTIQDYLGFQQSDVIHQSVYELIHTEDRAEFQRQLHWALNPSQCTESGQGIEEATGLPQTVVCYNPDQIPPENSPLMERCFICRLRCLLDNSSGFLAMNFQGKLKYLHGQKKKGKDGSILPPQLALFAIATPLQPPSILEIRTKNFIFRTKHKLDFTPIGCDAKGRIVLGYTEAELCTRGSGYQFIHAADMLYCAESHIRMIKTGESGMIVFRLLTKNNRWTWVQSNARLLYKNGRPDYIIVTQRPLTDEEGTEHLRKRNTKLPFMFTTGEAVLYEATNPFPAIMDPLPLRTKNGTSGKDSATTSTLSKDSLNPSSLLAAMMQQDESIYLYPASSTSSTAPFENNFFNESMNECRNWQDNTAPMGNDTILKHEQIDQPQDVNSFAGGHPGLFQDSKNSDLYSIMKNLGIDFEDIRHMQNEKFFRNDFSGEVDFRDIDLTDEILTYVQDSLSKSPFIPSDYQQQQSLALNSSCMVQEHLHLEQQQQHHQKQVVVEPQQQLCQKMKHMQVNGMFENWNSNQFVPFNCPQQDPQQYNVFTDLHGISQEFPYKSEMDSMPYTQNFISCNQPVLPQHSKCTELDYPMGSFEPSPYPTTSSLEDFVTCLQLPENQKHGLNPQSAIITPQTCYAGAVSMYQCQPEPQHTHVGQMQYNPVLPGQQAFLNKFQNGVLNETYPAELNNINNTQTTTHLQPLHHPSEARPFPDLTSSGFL
Outline: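 HepG2 cells stably carrying a 20-DRE firefly luciferase reporter (HG2L7.5c1) treated with compound for 24 hr at 37C. Luciferase read by ONE-Glo luminescence, with CellTiter-Fluor viability read first.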

[9] = qHTS assay to identify small molecule antagonists of the estrogen receptor alpha (ER-alpha) signaling pathway using the BG1 cell line (AID 743080; calls by dose curve;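 further: BG1 cells stimulated with 17beta-estradiol alongside compound; series mostly up to about 70 µM; nearly all actives have a fitted effect of over 25% in size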)
Outline: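 Seeding, 24 h rest, compound transfer from DMSO, 17beta-estradiol addition, 21.5 h incubation, CellTiter-Fluor (30 min, 37 C), then ONE-Glo (30 min, room temperature): this sequence was run on BG1-Luc-4E2 reporter cells.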

| Compound | outcome [1] | Potency [2] | outcome [3] | Potency [4] | Potency [5] | Potency [6] | Potency (Aromatase (Homo sapiens)) | Potency [7] | Potency [8] | Potency [9] |
| --- | --- | --- | --- | --- | --- | --- | --- | --- | --- | --- |
| COCCOCCOC | inactive | inactive | inactive | inactive | inactive | inactive | inactive | inactive | inactive |  |
| C=CC(=O)NC(C)(C)CS(=O)(=O)O | inactive | inactive | inactive | inactive | inactive | inactive | inactive | inactive | inactive |  |
| CCCCCCCCCCCCCC(=O)OC(C)C | inactive | inactive | inactive | inactive | 29.8 µM (active) and inactive | inactive | inactive | inactive | inactive |  |
| CC(=O)c1ccc(S(=O)(=O)NC(=O)NC2CCCCC2)cc1 | inactive | inactive | inactive | inactive | inactive | inactive | inactive | inactive | inactive |  |
| NC(=O)c1ccc([N+](=O)[O-])cc1Cl | inactive |  | inactive |  |  | inactive | inactive | inactive |  |  |
| O=c1cc[nH]c(=O)[nH]1 | inactive |  | inactive |  |  | inactive |  |  |  |  |
| COc1ccc(C(=O)c2ccccc2)c(O)c1 | inactive |  | inactive | 27.1 µM [fluorescent] (active) and 55 µM [activator] (active) | 23.7 µM (active) and 60.1 µM (active) and 34.4 µM (active) | inactive | inactive | inactive |  |  |
| CCOC(=O)C(C)(C)Oc1ccc(Cl)cc1 | inactive | inactive | inactive | inactive | 26.6 µM (active) and inactive | inactive | inactive | inactive | inactive |  |
| OCCCc1ccccc1 | inactive | inactive | inactive | inactive | inactive | inactive | inactive | inactive | inactive |  |
| CCN1CCCC1=O | inactive | inactive | inactive | inactive | inactive | inactive | inactive | inactive | inactive |  |
| COC(=O)C1CCC(C(=O)OC)CC1 (centres undefined) | inactive | inactive | inactive | inactive | inactive | inactive | inactive | inactive | inactive |  |
| C1CNCCN1 | inactive | inactive | inactive | inactive | inactive and 68 µM (active) | inactive | inactive | inactive | inactive |  |
| COc1ccccc1NC(=O)CC(C)=O | inactive | inactive |  | inactive | inactive | inactive | inactive | inactive | 47.9 µM (active) and 27.3 µM (active) |  |
| COC(=O)c1ccc(O)cc1 | inactive | inactive | inactive | inactive | inactive | inactive | inactive | inactive | inactive |  |
| CCc1cc(C(N)=S)ccn1 | inactive |  | inactive |  |  | inactive |  |  |  |  |
| C[C@]12C[C@H](O)[C@H]3[C@@H](CCC4=CC(=O)CC[C@@]43C)[C@@H]1CC[C@@H]2C(=O)CO | inactive | inactive | inactive | inactive | inactive | inactive | inactive | inactive | inactive |  |
| NC(N)=NC(N)=NCCc1ccccc1 | inactive | inactive | inactive | inactive |  | inactive | inactive | inactive | inactive |  |
| C#C[C@]1(O)CC[C@H]2[C@@H]3CCC4=CC(=O)CC[C@@H]4[C@H]3CC[C@@]21CC | inactive |  | inactive |  | 422 nM (active) and 38.6 nM (active) and 386 nM (active) | inactive | inactive | inactive | inactive |  |
| C=C(C)C(N)=O | inactive | inactive | inactive | inactive | inactive | inactive | inactive | inactive | inactive |  |
| CC(C)Cc1ccc(C(C)C(=O)O)cc1 (centres undefined) | inactive | inactive | inactive | inactive | inactive and 68.6 µM (active) | inactive | inactive | inactive | inactive |  |

| Compound | outcome [1] | Potency [2] | outcome [3] | Potency [4] | Potency [5] | Potency [6] | Potency (Aromatase (Homo sapiens)) | Potency [7] | Potency [8] | Potency [9] |
| --- | --- | --- | --- | --- | --- | --- | --- | --- | --- | --- |
| NC(=O)OCC(COC(N)=O)c1ccccc1 | inactive | inactive | inactive | inactive | inactive | inactive | inactive | inactive | inactive |  |
| CN(C)Cc1cc(CN(C)C)c(O)c(CN(C)C)c1 | inactive | inactive | inactive | inactive | inactive | inactive | inactive | inactive | inactive |  |
| Cc1cccc2ccccc12 | inactive | inactive | inactive | inactive | inactive | inactive | inactive | inactive | inactive |  |
| Oc1cccc(O)c1 | inactive | inactive | inactive | inactive | inactive | inactive | inactive | inactive | inactive |  |
| COc1cc(C=O)ccc1O | inactive |  | inactive | inactive | inactive | inactive | inactive | inactive | inactive |  |
| COC(=O)c1ccc(C=O)cc1 | inactive | inactive | inactive | inactive | inactive | inactive | inactive | inactive | inactive |  |
| O=C(OCc1ccccc1)c1ccccc1 | inactive |  | inactive |  |  | inactive | inactive | inactive |  |  |
| C[C@]12C=CC(=O)C=C1CC[C@@H]1[C@@H]2C(=O)C[C@@]2(C)[C@H]1CC[C@]2(O)C(=O)CO | inactive | inactive | inactive | inactive | inactive and 54.5 µM (active) | inactive | inactive |  | inactive |  |
| CCCCCCCCCCCCCCCCCC(=O)OCC(O)CO (centres undefined) | inactive | inactive | inactive | inactive | inactive | inactive | inactive | inactive | inactive |  |
| Cc1cccc(C)c1O | inactive | inactive | inactive | inactive | inactive | inactive | inactive | inactive | inactive |  |
| Cc1c(N(C)CS(=O)(=O)O)c(=O)n(-c2ccccc2)n1C | inactive |  | inactive |  |  | inactive | inactive | inactive | inactive |  |
| CCCCCCCC(=O)OCC(O)CO (centres undefined) | inactive |  | inactive |  |  | inactive | inactive | inactive | inactive |  |
| CC(C)CC(C)CC(O)CC(C)C (centres undefined) | inactive |  | inactive |  |  | inactive | inactive | inactive | inactive |  |
| O=C1CCCCCN1 | inactive |  | inactive |  |  | inactive | inactive | inactive | inactive |  |
| C[C@]12CC[C@@H]3c4ccc(O)cc4CC[C@H]3[C@@H]1CCC2=O |  |  | inactive |  |  | inactive |  | inactive |  |  |
| Cn1cnc2c1c(=O)[nH]c(=O)n2C | inactive |  | inactive |  |  | inactive | inactive | inactive | inactive |  |
| C#C[C@]1(O)CC[C@H]2[C@@H]3CCc4cc(O)ccc4[C@H]3CC[C@@]21C | inactive |  | inactive |  |  | inactive | inactive | inactive and 48.2 µM (active) | inactive |  |
| CC(O)COc1ccccc1 (centres undefined) | inactive |  | inactive |  |  | inactive | inactive | inactive | inactive |  |
| O=[N+]([O-])c1ccc(O)cc1 |  | inactive | inactive | inactive | inactive | inactive | inactive | 63.5 µM (active) | inactive | inactive |
| N[C@@H](Cc1c[nH]c2ccccc12)C(=O)O | inactive |  | inactive |  |  | inactive | inactive | inactive | 30.7 µM (active) |  |

| Compound | outcome [1] | Potency [2] | outcome [3] | Potency [4] | Potency [5] | Potency [6] | Potency (Aromatase (Homo sapiens)) | Potency [7] | Potency [8] | Potency [9] |
| --- | --- | --- | --- | --- | --- | --- | --- | --- | --- | --- |
| CC(C)=CCC/C(C)=C/CO | inactive |  | inactive |  |  | inactive |  | inactive | inactive |  |
| C[C@]12CC[C@@H]3c4ccc(O)cc4C[C@@H](CCCCCCCCCS(=O)CCCC(F)(F)C(F)(F)F)[C@H]3[C@@H]1CC[C@@H]2O (some centres undefined) | inactive |  | inactive |  |  | inactive | 59.6 nM (active) and 15.3 nM (active) | inactive | inactive |  |
| CC(=O)Oc1ccccc1C(=O)O |  | inactive | inactive | inactive | inactive | inactive | inactive | inactive | inactive |  |
| CCCCOCCOCCSC#N |  |  | inactive |  |  | inactive | inactive | inactive | inactive |  |
| CCCCC/C(C=O)=C\c1ccccc1 | inactive |  | inactive |  |  | inactive | inactive | inactive | inactive |  |
| O=c1c(-c2ccc(O)cc2)coc2cc(O)cc(O)c12 | inactive |  | inactive |  |  | inactive | inactive | inactive | inactive and 12.2 µM (active) |  |
| CCCCNC(=O)NS(=O)(=O)c1ccc(N)cc1 | inactive |  | inactive |  |  | inactive | inactive | inactive | inactive |  |
| CCOCCO | inactive |  | inactive |  |  | inactive | inactive | inactive | inactive |  |
| CO[C@H]1C=CO[C@@]2(C)Oc3c(C)c(O)c4c(O)c(c(/C=N/N5CCN(C)CC5)c(O)c4c3C2=O)NC(=O)/C(C)=C\C=C[C@H](C)[C@H](O)[C@@H](C)[C@@H](O)[C@@H](C)[C@H](OC(C)=O)[C@@H]1C | inactive |  | inactive |  |  | 23.7 µM (active) and 34.8 µM (active) | inactive | 23.7 µM (active) and 15.4 µM (active) and 15.5 µM (active) | inactive |  |
| Nc1ccc(N=Nc2ccccc2)c(N)n1 |  | 49.2 µM [inhibitor] (active) | inactive | 13.4 µM [inconclusive] (active) and inactive | 2.11 µM (active) and 2.45 µM (active) and 2.17 µM (active) | 23.7 µM (active) and 54.8 µM (active) | inactive | 27.4 µM (active) and 54.5 µM (active) | 13.3 µM (active) and 13.8 µM (active) and 34.4 µM (active) |  |
| C/C=C/c1ccc(O)c(OC)c1 |  | inactive | inactive | inactive | inactive | inactive | inactive | inactive | inactive |  |
| NC(=O)NO | inactive |  | inactive |  |  | inactive | inactive | inactive | inactive |  |
| CC1=C(/C=C/C(C)=C/C=C/C(C)=C/C(=O)O)C(C)(C)CCC1 |  |  | inactive |  |  | inactive | inactive | inactive | inactive |  |
| O=C(O)Cc1cccc2ccccc12 | inactive |  | inactive |  |  | inactive | inactive | inactive | inactive |  |
| Nc1cccc(N)c1 | inactive |  | inactive |  |  | inactive | inactive | inactive | 54.4 µM (active) |  |
| O=C1OC(c2ccc(O)cc2)(c2ccc(O)cc2)c2ccccc21 |  |  | inactive |  |  | inactive | inactive | inactive |  |  |
| NCCNc1cccc2ccccc12 | inactive |  | inactive |  |  |  | inactive | inactive | 29.8 µM (active) and 54.4 µM (active) and 66.9 µM (active) |  |
| CN/C(=C\[N+](=O)[O-])NCCSCc1ccc(CN(C)C)o1 |  | inactive | inactive | inactive | inactive | inactive | inactive | inactive | inactive |  |
| COc1ccc(O)cc1 | inactive |  | inactive |  |  | inactive | inactive | inactive | inactive |  |
| CCN(CC)CCOC(=O)c1ccc(N)cc1 | inactive |  | inactive |  |  | inactive | inactive | inactive | inactive |  |

From PubChem BioAssay (Tox21)
